A short description of this assay: growth inhibition of WT strain, primary screen, mitochondrial fusion inhibitor project, WT and mutant strains, chemical genetic (AID 1362). Conditions: mitochondrial fusion phenotypic screen, at 10 µM.
Where [1] appears, read: WT strain, growth inhibition, stronger effect = higher value.

Each structure is given as a SMILES string. In all, about 190,000 compounds went through this assay and about 4,000 (2.1%) were called active. The sample holds actives, similar compounds and a random draw of the others, so the mix is not that of the screen. Cut-off read from the data, not from the text of the source: active = inhibition above about 58%; inactive = the rest, inconclusive results apart; tested in S. cerevisiae.

This passage reports inhibition results from PubChem BioAssay AID1362 (SRMLSC, 2008).

One may read the inhibition as the relative decrease from the control value, in per cent.

For `CC(C(=O)Nc1ccc(Cl)cc1Cl)N1CC=C(c2ccccc2)CC1` (stereo not given), the inhibition is, setting by setting: under setting [1], 70.9% (active); (mutant strain inhibition) 1.22%.
Taken in the same sequence, the figures for `COP(=O)(NS(=O)(=O)c1ccccc1)OC` were -9.16% (inactive) and -1.53%.
Taken in the same sequence, the figures for `O=C(CCN1CCCCC1)NCC(=O)Nc1ccc(Br)cc1C(=O)c1ccccc1` were 7.53% (inactive) and 1.33%.
In the same order, the values of `CC(c1ccccc1)(c1ccccc1)c1ccncc1` are 26.6% (inactive) and 19.3%.
In the case of `CN1CCN(C(=S)SCC(=O)Nc2ccc(Cl)cc2C(=O)c2ccccc2)CC1`, the inhibition reads like this: under setting [1], 7.01% (inactive); (mutant strain inhibition) 6.59%.
Taken in the same sequence, the figures for `O=C(COC(=O)c1ccccc1)Nc1ccc(Cl)cc1C(=O)c1ccccc1` were 16.3% (inactive) and 10.6%.
Taken in the same sequence, the figures for `O=C(CN1CCCCC1)Nc1ccc(Br)cc1C(=O)c1ccccc1Cl` were 74.3% (active) and 9.62%.
As for `CC1=CC(=Cc2sc3ccccc3[n+]2C)C=C(C)O1`, the inhibition by setting is: under setting [1], 65.7% (active); (mutant strain inhibition) 63.1%.
As to `CCCOC(=O)C1C2c3ccccc3C(c3ccccc32)C1C(=O)O` (stereo not given), the inhibition was -5.35% (inactive) under setting [1] and -6.76% (mutant strain inhibition).
Consider `Cc1cc(C=C2C(=O)NC(=O)NC2=O)c(C)n1-c1ccncc1`, for which the inhibition runs as follows: under setting [1], -0.16% (inactive); (mutant strain inhibition) -6.83%.
Turning to `COP(=O)(OC)C(NC(=O)c1ccc(C)cc1)C(Cl)(Cl)Cl` (stereo not given), the inhibition is 3.22% (inactive) under setting [1] and 7.65% (mutant strain inhibition).
Consider `O=C(Cn1c(=O)n(CC2CS2)c2ccccc21)N1CCCCC1` (stereo not given), for which the inhibition by setting is: under setting [1], 0.43% (inactive); (mutant strain inhibition) -0.1%.
In the case of `COc1ccccc1N=Nc1c(O)[nH]c(=S)[nH]c1=O`, the inhibition reads like this: under setting [1], 4.7% (inactive); (mutant strain inhibition) 1.05%.
Taken in the same sequence, the figures for `O=C(OCCN1CCOCC1)C1(c2ccccc2)CCCC1` were 8.37% (inactive) and 10.3%.
As for `CCOC(=O)C1(CCc2ccccc2)CCN(Cc2ccco2)CC1`, the inhibition runs as follows: under setting [1], 12.8% (inactive); (mutant strain inhibition) 4.98%.
